Results on five compounds are retold here after PubChem BioAssay.

The source made the active and inactive calls. Unless noted, no rule for the calls is given here.

Assay [1] in a line: anti-His antibody binders, primary screen, artefact control for SMM control protein annotation, biochemical, small-molecule microarray, 635 nm fluorescence (AID 1128).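 Also: score merges feature fluorescence with signal-to-noise for each printed compound spot.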 The settings on record: anti-His Alexa647 antibody binding, higher = more signal.
Assay [2] concerns Human papillomavirus type 1a E7 protein (residues 1-88). Briefly: HPV1a E7 small-molecule binders, primary screen, biochemical, small-molecule microarray, residues 1-88, 635 nm (AID 1129). The conditions noted are these: small-molecule microarray binding, fluorescence 635 nm; higher = more signal.
In assay [3] the target is Focal adhesion kinase 1 (Homo sapiens) (UniProt Q05397). Description: small-molecule microarray binders of FAK, primary screen, biochemical, 635/667 nm fluorescence, BSA, DTT (AID 1130).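 Also: composite of spot emission at 667 nm and signal to noise over triplicate slides.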 The settings on record: PTK2 binding, 635 nm fluorescence, higher = more signal.
Assay [4] concerns Fibrinogen (Alexa647-labelled). Briefly: fibrinogen binders on compound microarrays, profiling panel, artefact control for SMM control-protein annotation, biochemical, small-molecule microarray, 635/667 nm fluorescence (AID 1131).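 Also: z-score merges 667 nm fluorescence with per-spot signal-to-noise over triplicate slides.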 The settings on record: fibrinogen-A647 binding fluorescence, higher = more signal.
For assay [5], the target named is Follistatin (Homo sapiens) (UniProt P19883). Description: follistatin binders on small-molecule microarrays, primary screen, biochemical, small-molecule microarray, 635/667 nm fluorescence (AID 1132). The conditions noted are these: FST binding, 635 nm fluorescence, higher = more signal.
In assay [6] the target is Fibroblast growth factor 2 (Homo sapiens) (UniProt P09038). Description: FGF2 binders on small-molecule microarrays, primary screen, biochemical, small-molecule microarray, 635/667 nm fluorescence (AID 1133). The settings on record: small-molecule microarray binding, FGF2, fluorescence 635/667; higher = more signal.
Assay [7] can be described thus: mitochondrial membrane potential change in A549 cells, profiling panel, cell-based, JC-1 fluorescence, basal, 24 h, 100 nL (AID 1138).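 Also: A549 lung adenocarcinoma cells under basal conditions with no added stimulus; test concentration not given here.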 The conditions noted are these: higher = more signal.
For another assay, the system named is Lefty1. Description: Lefty1 binders on small-molecule microarrays, primary screen, biochemical, small-molecule microarray, 635/667 nm fluorescence (AID 1139). The conditions noted are these: small-molecule microarray binding, fluorescence 635/667; higher = more signal.
Assay [8] concerns wheat germ agglutinin (Triticum aestivum), Alexa647-labelled. Description: wheat germ agglutinin binders on compound microarrays, profiling panel, artefact control for SMM control-protein annotation, biochemical, small-molecule microarray, 635/667 nm fluorescence (AID 1140).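 Also: score merges 667 nm feature emission with signal to noise over triplicate slides.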 The conditions noted are these: WGA-A647 binding, 635 nm fluorescence, higher = more signal.
The target in assay [9] is Luciferin 4-monooxygenase (Photinus pyralis) (UniProt P08659). Briefly: firefly luciferase enzyme inhibitors, primary screen, biochemical, luminescence, purified enzyme, 2006 set (AID 1141).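 Also: cell-free assay with purified firefly luciferase at 100 ng per well in PBS; test concentration not given here.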 The settings on record: SteadyGlo luminescence, 30 min, higher = more signal, called active from +8 up or from −8 down.
The test system of assay [10] is Wnt5a (protein binding on small-molecule microarray). Briefly: Wnt5a binders on small-molecule microarray, primary screen, biophysical, 635/667 nm fluorescence (AID 1142).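 Also: fluorescence read at 667 nm with signal to noise per printed feature.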 The conditions noted are these: 635 nm fluorescence, higher = more signal.
A short description of assay [11]: cell viability in Huh7 cells, primary screen, cytotoxicity control for HCV replication inhibitor project, CellTiter-Glo luminescence, basal, 48 h (AID 1143).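 Also: Huh7 hepatoma cells carrying a hepatitis C replication reporter with no stimulus; test concentration not given here.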 The conditions noted are these: Huh7 HCV replicon, higher = more signal, called active from +8 up or from −8 down.
Assay [12] is described as follows: P. aeruginosa biofilm formation inhibitors, primary screen, PAO1 strain, BacTiter-Glo luminescence, LB-PBS (AID 1144). The settings on record: 12 h, higher = more signal.
Assay [13] is described as follows: CREB reporter modulators without forskolin, primary screen, cell-based, PC12, CRE-LacZ reporter, unstimulated (AID 1145). The settings on record: no forskolin, luminescence, 4.5 h, higher = more signal, called active from +8 up or from −8 down.
Assay [14] in a line: CREB reporter modulators under forskolin, primary screen, cell-based, PC12, CRE-LacZ reporter, forskolin-stimulated (AID 1146).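 Also: PC12 cells with 6xCRE LacZ reporter stimulated by forskolin 10 µM; beta-galactosidase reporter signal reflecting CREB driven transcription.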 The conditions noted are these: luminescence, 4.5 h, higher = more signal, called active from +8 up or from −8 down.
For assay [15], the target named is Streptavidin (Streptomyces avidinii) (UniProt P22629). Description: streptavidin binders on small-molecule microarray, primary screen, artefact control for SMM compound annotation, biophysical, 635/667 nm fluorescence (AID 1147).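 Also: signal reflects streptavidin binding to arrayed compounds as a control protein.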 The conditions noted are these: streptavidin binding, higher = more signal.
Assay [16] is described as follows: small-molecule binders of probe aInhba, primary screen, biochemical, small-molecule microarray, 635/667 nm fluorescence (AID 1148).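 Also: score merges 667nm spot fluorescence with signal-to-noise for antibody binding to printed compounds.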 The conditions noted are these: higher = more signal.
The target in assay [17] is Torsin-1A (Homo sapiens) (UniProt O14656). Description: torsin A binders from cell lysate, primary screen, small-molecule microarray, wild-type, 635/667 nm (AID 1149). The settings on record: COS7 hTOR1A-WT lysate, 635 nm fluorescence, higher = more signal.
For assay [18] the target is unchanged. Briefly: small-molecule binders of mutant TOR1A in lysate, primary screen, cell lysate, small-molecule microarray, COS7 lysate, 635/667 nm fluorescence (AID 1150).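 Also: score pools 667 nm emission and signal to noise measuring lysate protein binding.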 The settings on record: COS7 hTOR1A mutant lysate, 635 nm fluorescence, higher = more signal.
Assay [19] relates to Sonic hedgehog protein (Shh). Description: small-molecule binders of Shh protein, primary screen, biochemical, small-molecule microarray, 635/667 nm fluorescence (AID 1151).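 Also: Shh protein binding to compounds spotted on small-molecule microarray slides; score combines spot fluorescence intensity with signal-to-noise across triplicate slides.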 The settings on record: small-molecule microarray binding, 635 nm fluorescence; higher = more signal.

Sequence of Fibroblast growth factor 2 (Homo sapiens) (P09038 whole entry, looked up): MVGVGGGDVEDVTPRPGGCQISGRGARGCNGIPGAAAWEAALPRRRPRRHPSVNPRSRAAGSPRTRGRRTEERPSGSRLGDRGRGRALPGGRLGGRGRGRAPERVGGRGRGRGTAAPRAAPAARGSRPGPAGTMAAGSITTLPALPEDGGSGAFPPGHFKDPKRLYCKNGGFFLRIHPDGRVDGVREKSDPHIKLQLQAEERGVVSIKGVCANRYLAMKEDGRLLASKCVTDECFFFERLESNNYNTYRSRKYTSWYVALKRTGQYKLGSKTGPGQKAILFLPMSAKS
Sequence of Streptavidin (Streptomyces avidinii) (P22629 whole entry, looked up): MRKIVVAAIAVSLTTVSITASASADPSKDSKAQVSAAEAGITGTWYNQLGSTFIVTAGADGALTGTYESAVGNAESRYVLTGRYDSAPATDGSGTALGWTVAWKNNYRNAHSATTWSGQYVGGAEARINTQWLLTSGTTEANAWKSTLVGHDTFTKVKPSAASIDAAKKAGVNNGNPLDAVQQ
Sequence of Luciferin 4-monooxygenase (Photinus pyralis) (P08659 whole entry, looked up): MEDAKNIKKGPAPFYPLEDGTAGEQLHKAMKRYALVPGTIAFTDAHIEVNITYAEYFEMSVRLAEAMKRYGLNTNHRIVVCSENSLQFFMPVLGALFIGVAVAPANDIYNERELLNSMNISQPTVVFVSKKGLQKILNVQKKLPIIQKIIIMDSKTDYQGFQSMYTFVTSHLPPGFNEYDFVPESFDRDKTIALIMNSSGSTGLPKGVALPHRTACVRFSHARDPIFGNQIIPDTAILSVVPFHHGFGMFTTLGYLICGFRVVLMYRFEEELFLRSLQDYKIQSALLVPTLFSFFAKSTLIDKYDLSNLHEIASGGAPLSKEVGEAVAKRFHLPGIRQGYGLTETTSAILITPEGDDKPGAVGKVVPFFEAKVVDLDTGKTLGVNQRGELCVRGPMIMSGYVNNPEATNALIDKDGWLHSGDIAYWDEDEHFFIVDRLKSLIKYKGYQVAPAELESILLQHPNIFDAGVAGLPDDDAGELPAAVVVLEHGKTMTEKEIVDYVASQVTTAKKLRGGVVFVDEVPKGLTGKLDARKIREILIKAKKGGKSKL
Sequence of Follistatin (Homo sapiens) (P19883 whole entry, looked up): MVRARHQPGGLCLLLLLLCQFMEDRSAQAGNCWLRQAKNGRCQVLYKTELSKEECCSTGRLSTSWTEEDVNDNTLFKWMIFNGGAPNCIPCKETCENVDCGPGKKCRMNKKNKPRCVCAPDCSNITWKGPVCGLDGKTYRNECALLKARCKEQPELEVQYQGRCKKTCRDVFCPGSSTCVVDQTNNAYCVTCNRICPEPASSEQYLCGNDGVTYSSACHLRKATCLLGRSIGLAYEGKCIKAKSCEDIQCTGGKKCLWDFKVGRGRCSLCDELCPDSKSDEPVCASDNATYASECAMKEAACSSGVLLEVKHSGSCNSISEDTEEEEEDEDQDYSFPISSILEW
Sequence of Torsin-1A (Homo sapiens) (O14656 whole entry, looked up): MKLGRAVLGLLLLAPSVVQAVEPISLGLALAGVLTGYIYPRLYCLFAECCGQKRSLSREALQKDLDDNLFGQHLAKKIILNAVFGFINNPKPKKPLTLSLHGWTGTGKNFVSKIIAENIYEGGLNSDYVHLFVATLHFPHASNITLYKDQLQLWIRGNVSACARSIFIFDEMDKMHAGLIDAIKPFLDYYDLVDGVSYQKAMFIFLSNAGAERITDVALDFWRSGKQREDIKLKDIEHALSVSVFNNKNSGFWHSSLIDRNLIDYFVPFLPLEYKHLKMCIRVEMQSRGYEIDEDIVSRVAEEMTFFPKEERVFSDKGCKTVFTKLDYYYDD
Sequence of Focal adhesion kinase 1 (Homo sapiens) (Q05397 whole entry, looked up): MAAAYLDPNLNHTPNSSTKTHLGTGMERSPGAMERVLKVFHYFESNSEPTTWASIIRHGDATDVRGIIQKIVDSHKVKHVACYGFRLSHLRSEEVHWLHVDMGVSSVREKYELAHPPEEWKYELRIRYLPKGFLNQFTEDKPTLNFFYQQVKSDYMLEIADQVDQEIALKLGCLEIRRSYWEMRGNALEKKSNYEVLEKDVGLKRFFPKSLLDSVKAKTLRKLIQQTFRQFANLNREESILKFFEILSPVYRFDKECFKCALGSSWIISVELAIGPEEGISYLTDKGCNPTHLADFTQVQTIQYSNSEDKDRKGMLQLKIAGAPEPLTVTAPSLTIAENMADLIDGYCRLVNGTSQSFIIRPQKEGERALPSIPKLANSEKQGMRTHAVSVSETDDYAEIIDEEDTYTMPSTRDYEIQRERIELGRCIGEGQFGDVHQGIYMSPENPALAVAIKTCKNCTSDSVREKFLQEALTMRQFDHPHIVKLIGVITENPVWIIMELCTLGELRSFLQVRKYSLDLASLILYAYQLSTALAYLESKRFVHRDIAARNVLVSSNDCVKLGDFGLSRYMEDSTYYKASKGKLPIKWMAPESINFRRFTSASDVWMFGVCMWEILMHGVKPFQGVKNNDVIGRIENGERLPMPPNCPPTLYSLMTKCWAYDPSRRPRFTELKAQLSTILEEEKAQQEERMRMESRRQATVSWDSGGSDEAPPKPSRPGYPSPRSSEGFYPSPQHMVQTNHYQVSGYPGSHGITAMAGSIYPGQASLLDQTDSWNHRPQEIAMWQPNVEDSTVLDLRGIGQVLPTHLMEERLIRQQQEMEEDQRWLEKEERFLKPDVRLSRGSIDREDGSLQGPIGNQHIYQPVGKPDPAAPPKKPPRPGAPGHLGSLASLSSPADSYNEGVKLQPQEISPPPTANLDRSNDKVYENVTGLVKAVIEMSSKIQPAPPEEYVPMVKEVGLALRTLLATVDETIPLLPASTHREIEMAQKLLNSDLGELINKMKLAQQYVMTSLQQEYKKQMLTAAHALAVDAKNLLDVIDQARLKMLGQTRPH

For `CN1C(=O)C2C(C1=O)C1C=C(c3ccc(CO)cc3)C2C(C2CC2)N1Cc1sc2ccccc2c1Cl` (stereo not given), the composite z-score in assay [1] was 3.31; in [2] it was 1.26; in assay [3], 1.89; in [4] it was 0.982; in assay [5], 0.968; in assay [6] it was 1.06. Also, the composite z-score in the assay with Lefty1 came to 0.453; in [8] it was 1.25; in [10] it was 0.567; in assay [15] it was 2.1; in assay [16], 0.432; with Torsin-1A (Homo sapiens) [17], 1.08. The composite z-score came out at 1.57 in the assay with Torsin-1A (Homo sapiens) [18] and 0.25 in assay [19]. Also, the z-score in [7] is 2.26; in assay [9], -1.75 (inactive); in [11] it was -3.96 (inactive); in assay [12], 0.277 (inactive); in [13], 2.75 (inactive); in assay [14], -0.825 (inactive).

With `COc1ccc([Si](C)(C)[C@H]2[C@H](CC(=O)N3Cc4ccccc4C[C@H]3CO)O[C@@]3(C(=O)N(Cc4cccc(I)c4)c4ccccc43)[C@@H]2C)cc1`, the composite z-score in assay [1] was 1.67; in assay [2], 0.0688; in assay [3], -0.706; in assay [4], 0.321; in assay [5], 1.57; in assay [6], 2.13. Also, the composite z-score in the assay on Lefty1 was 1.64; in assay [8], 0.539; in assay [10], 0.378; in assay [15] it was 0.795; in assay [16] it was -0.0102; with Torsin-1A (Homo sapiens) [17] it was 3.09. Besides, the composite z-score with Torsin-1A (Homo sapiens) [18] was 2.17; in assay [19], 2.15. Besides, the z-score was -0.0488 in [7]; -0.63 (inactive) in assay [9]; -4.1 (inactive) in [11]; -0.194 (inactive) in assay [12]; 5.99 (inactive) in assay [13]; -0.919 (inactive) in [14].

As to `OCCCc1cc[n+](Cc2cccc(OC(F)(F)F)c2)cc1`, the composite z-score in [1] was found to be 1.62; in assay [2] it was 1.01; in assay [3], 0.917; in [4], 0.315; in assay [5] it was 1.18; in [6] it was 0.58. Moreover, the composite z-score in the assay on Lefty1 is 0.714; in [8] it was 0.889; in [10], 0.012; in assay [15], 0.274; in [16] it was -0.0538; with Torsin-1A (Homo sapiens) [17], 1.03. Further, the results for the composite z-score (with Torsin-1A (Homo sapiens) [18]; in assay [19]) were 1.59 and 1.82, respectively. Also, the z-score in [7] was -0.672; in [9] it was 1.14 (inactive); in assay [11] it was -1.79 (inactive); in assay [12], -0.781 (inactive); in assay [13], -0.374 (inactive); in assay [14], 1.69 (inactive).

As for `O=C(NCC(O)CO)[C@@]1(Cc2ccccc2)N=C(c2ccc(OCCCO)cc2)O[C@H]1c1ccccc1` (stereo not given in full), the composite z-score in assay [1] was determined as 3.21; in assay [2], 1.2; in [3], 0.0855; in assay [4], 0.956; in [5], 1.29; in assay [6], 0.331. The composite z-score with Lefty1 is -0.836; in [8], 0.922; in assay [10], 0.626; in assay [15], 0.993; in assay [16], 1.03; with Torsin-1A (Homo sapiens) [17], 0.477. Further, the composite z-score with Torsin-1A (Homo sapiens) [18] was 1.23; in assay [19] it was -0.959. In addition, the z-score in assay [7] is 1.44; in assay [9], -1.6 (inactive); in assay [11], -2.66 (inactive); in assay [12], -0.473 (inactive); in assay [13] it was 3.33 (inactive); in assay [14] it was 0.768 (inactive).

For the compound `O=C1O[C@@H](c2ccccc2)[C@@H](c2ccccc2)N2[C@@H](c3ccc(O)cc3)[C@]3(C(=O)Nc4ccc(C#CCCO)cc43)[C@@H](C(=O)O)[C@H]12`, the composite z-score is 2.29 in assay [1]; 0.18 in assay [2]; 0.894 in assay [3]; 0.925 in assay [4]; 1.2 in assay [5]; -0.196 in assay [6]. Besides, the composite z-score is -0.22 in the assay with Lefty1; 1.34 in [8]; 0.13 in [10]; 1.47 in assay [15]; 1.47 in assay [16]; 0.0458 in the assay with Torsin-1A (Homo sapiens) [17]. The composite z-score was -0.0978 with Torsin-1A (Homo sapiens) [18] and -0.3 in assay [19]. Further, the z-score in assay [7] is 0.889; in [9], -1.18 (inactive); in assay [11] it was 0.457 (inactive); in assay [12], -0.682 (inactive); in assay [13] it was 0.0921 (inactive); in [14] it was -0.31 (inactive).
